KB-V1 cytotox = qHTS assay for MDR1-selective chemotherapeutics: Primary screen using the drug-selected MDR subline cells KB-V1. KB-V1 MDR cells viability, CellTiter-Glo, 72 h. actives 3.4% (n = 400,000). Potency, µM (top dose mostly 46.1 µM), most hits filed as cytotoxic. AID 1347076, 2019; further: on the % scale 0 is the no-effect control and ±100 the full control effect; nearly all actives have a fitted effect of over 60% in size
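KB-V1, DMEM (no phenol red) + 10% FBS; cpd pin-transferred, titration series; 72 h, 37 degrees C; CellTiter-Glo, luminescence. Data normalized, curve-fit.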
ELG1 DNA repair = qHTS screen for small molecules that inhibit ELG1-dependent DNA repair in human embryonic kidney (HEK293T) cells expressing luciferase-tagged ELG1. AID 504467, 2011. HEK293T ELG1-luciferase reporter, luminescence, 16 h; DNA damage induced by 5-fluorouridine. Potency, µM (doses to about 46.1 µM), for inactives: at the highest dose activity change, negative = inhibition, usual class: inhibitors. actives 2.3% (n = 330,000); further: on the % scale 0 is the no-effect control and ±100 the full control effect; nearly all actives have a fitted effect of over 55% in size
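In this reporter screen, reduction of luminescence relative to DMSO vehicle indicated activity. Compounds and 5-fluorouridine were added together to 2,000 cells per well, incubated for 16 hr at 37 °C, then developed with ONE-Glo.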
SW480 rerep = A quantitative high throughput screen for small molecules that induce DNA re-replication in SW480 colon adenocarcinoma cells | SW480 DNA re-replication, Hoechst DNA content imaging, 48 h | Potency, µM (titrated, usually from 46.1 µM), for the others: top-dose re-replication activation, usual class: activators | actives 1.8% (n = 340,000) | AID 624297, 2012; further: % of control where 0% means no effect; nearly all actives have a fitted effect of over 55% in size
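Image-based DNA-content assay: after two days of treatment, nuclei were labelled with the DNA dye Hoechst and imaged, and hits were compounds raising the count of nuclei showing high fluorescence intensity.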
MCF10A rerep = A quantitative high throughput screen for small molecules that induce DNA re-replication in MCF 10a normal breast cells; MCF 10A DNA re-replication, Hoechst nuclear intensity, 48 h; Potency, µM (doses to about 46.1 µM), for the others: at the top dose activity, positive = re-replication, most hits filed as activators; actives 2.9% (n = 350,000); further: % of control where 0% means no effect; nearly all actives have a fitted effect of over 50% in size
KB-3-1 cytotox = qHTS assay for MDR1-selective chemotherapeutics: Primary screen using the parental adenocarcinoma cell KB-3-1; KB-3-1 viability, CellTiter-Glo ATP luminescence, 72 h; Potency, µM (series often up to 46.1 µM), hits mostly cytotoxic; actives 1.4% (n = 400,000); further: on the % scale 0 is the no-effect control and ±100 the full control effect; nearly all actives have a fitted effect of over 60% in size
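Viability of parental KB-3-1 cells, measured by CellTiter-Glo luminescence, followed a 72 h incubation at 37 °C with pinned compounds in phenol-red-free DMEM containing 10% FBS.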
An asterisk follows results filed as active; [ ] = remark or other dose. A selection: hits, their analogues and other compounds. The true share with any hit is near 8.1%. The call rests on the fitted dose curve; in most records, active means well fitted curve in the direction sought with a large enough effect; inconclusive means small, poorly fitted or top-dose-only effect, or another doubt; inactive means no such curve, though single readings can be large; an effect the other way counts as inactive or inconclusive. Potency means the concentration at half of the fitted maximal effect.

COc1ccc(OC)c2[nH]c(=O)c(CCNC(=O)COc3ccccc3)cc12 was read as KB-V1 cytotox 9.2µM*, ELG1 DNA repair -28%, SW480 rerep -6%, MCF10A rerep -2% and KB-3-1 cytotox inactive.
Screening COC(=O)c1cc(CC(=O)c2ccc(O)cc2O)c(C)o1 returned KB-V1 cytotox inactive, ELG1 DNA repair inconclusive, SW480 rerep -2%, MCF10A rerep 24% and KB-3-1 cytotox inactive.
For Cc1nn(C)c(C(=O)Nc2ccn(Cc3ccccc3F)n2)c1[N+](=O)[O-] the results were KB-V1 cytotox 26µM*, ELG1 DNA repair -1%, SW480 rerep -1%, MCF10A rerep 6% and KB-3-1 cytotox inactive.
Cc1ccccc1C(=O)Nc1ccccc1-c1nnn(CC(=O)Nc2ccc3c(c2)OCCO3)n1 was read as KB-V1 cytotox 3.7µM*, ELG1 DNA repair 10%, SW480 rerep 14%, MCF10A rerep 23µM* and KB-3-1 cytotox inconclusive.
`COCCNC(=S)N1CCC(C(=O)c2ccc(F)cc2)CC1` gave KB-V1 cytotox inconclusive, SW480 rerep -5%, MCF10A rerep -3% and KB-3-1 cytotox inactive.
`Cc1ccc(-c2cc(C(F)F)nc(S(C)(=O)=O)n2)cc1` gave KB-V1 cytotox inconclusive, ELG1 DNA repair inconclusive, SW480 rerep inconclusive, MCF10A rerep 4.1µM* and KB-3-1 cytotox inconclusive.
COc1ccccc1C1=Nn2c(nnc2C2CCCCC2)SC1 was read as KB-V1 cytotox inactive, ELG1 DNA repair inconclusive, SW480 rerep -5%, MCF10A rerep 19% and KB-3-1 cytotox inactive.
`COc1ccc([N+](=O)[O-])cc1NC(=O)Nc1ccc(OC)c(OC)c1` gave KB-V1 cytotox inconclusive, ELG1 DNA repair 15µM*, SW480 rerep -1%, MCF10A rerep 18% and KB-3-1 cytotox inactive.
Screening COc1cccc(N(C(=O)c2snc(C(N)=O)c2N)C(C(=O)NCC2CCCO2)c2ccc3ncccc3c2)c1 (centres undefined) returned KB-V1 cytotox inconclusive, ELG1 DNA repair -5%, SW480 rerep 2%, MCF10A rerep 1% and KB-3-1 cytotox inactive.
CCC(Sc1nnnn1-c1ccccc1)C(=O)Nc1nc2ccccc2s1 (centres undefined) was read as KB-V1 cytotox inactive, ELG1 DNA repair inconclusive, SW480 rerep 0%, MCF10A rerep inconclusive and KB-3-1 cytotox inactive.
Screening O=c1[nH]cnc2sc(-c3ccccc3)cc12 returned KB-V1 cytotox inactive, ELG1 DNA repair inconclusive, SW480 rerep -16%, MCF10A rerep 2% and KB-3-1 cytotox inactive.
Cc1cccc2cc(C#N)c(NCCCNS(=O)(=O)c3ccc(Cl)cc3)nc12 was read as KB-V1 cytotox 9.2µM*, ELG1 DNA repair inconclusive, SW480 rerep 16µM*, MCF10A rerep inconclusive and KB-3-1 cytotox inconclusive.
Screening COc1ccc(-c2ccc3c(c2)O/C(=C\c2ccsc2)C3=O)cn1 returned KB-V1 cytotox inactive, ELG1 DNA repair inconclusive, SW480 rerep 0%, MCF10A rerep inconclusive and KB-3-1 cytotox inactive.
Screening O=C(Nc1ccccn1)c1ccc([N+](=O)[O-])o1 returned KB-V1 cytotox inconclusive, ELG1 DNA repair -25%, SW480 rerep inconclusive, MCF10A rerep 9.2µM* and KB-3-1 cytotox inconclusive.
For Cc1c(/C=N/NC(=O)CNc2ccccc2)c2ccccn2c1C(=O)c1ccncc1 the results were KB-V1 cytotox inactive, ELG1 DNA repair 18µM*, SW480 rerep -4%, MCF10A rerep 1% and KB-3-1 cytotox inactive.
`CC(=O)c1ccc(Oc2cc(C)nc(NCc3ccccc3)n2)cc1` gave KB-V1 cytotox 16µM*, ELG1 DNA repair inconclusive, SW480 rerep -5%, MCF10A rerep 11% and KB-3-1 cytotox inconclusive.
COC(=O)CNC(=O)CSc1nc2c(sc(=S)n2-c2ccccc2)c(=O)[nH]1 was read as KB-V1 cytotox inactive, ELG1 DNA repair 2%, SW480 rerep inconclusive, MCF10A rerep -14% and KB-3-1 cytotox inactive.
Screening COc1ccccc1-c1c(C)nn2c(N)c(-c3ccc(Cl)cc3)cnc12 returned KB-V1 cytotox inactive, ELG1 DNA repair inconclusive, SW480 rerep 0%, MCF10A rerep 0% and KB-3-1 cytotox inactive.
`CCN(CC)S(=O)(=O)c1cc(NC(=O)CNc2cccc(S(=O)(=O)N3CCCC3)c2)ccc1C` gave KB-V1 cytotox 21µM*, ELG1 DNA repair inconclusive, SW480 rerep -2%, MCF10A rerep 26% and KB-3-1 cytotox 2.9µM*.
For O=C(Nc1ccccc1-c1ccccc1)C1CCCN(c2ncccn2)C1 (centres undefined) the results were KB-V1 cytotox 21µM*, ELG1 DNA repair -11%, SW480 rerep 0%, MCF10A rerep -3% and KB-3-1 cytotox inactive.
Cc1nc2ccn(Cc3cccnc3)c(=O)c2cc1C(=O)NCc1ccc(Cl)cc1 was read as KB-V1 cytotox inactive and KB-3-1 cytotox inconclusive.
`Cc1cc(-c2ccccc2)n[nH]1` gave KB-V1 cytotox inactive, ELG1 DNA repair inconclusive, SW480 rerep -18%, MCF10A rerep 0.65µM* and KB-3-1 cytotox inactive.
For Cc1cccc(NC(=O)CN(CC2CCCO2)C(=O)c2oc3ccc(F)cc3c2C)c1C (centres undefined) the results were KB-V1 cytotox 5.2µM*, ELG1 DNA repair inconclusive, SW480 rerep -1%, MCF10A rerep 16% and KB-3-1 cytotox inactive.
For COc1ccc(CNC(=O)c2sc(=O)n(Cc3ccccc3OC)c2C)cc1 the results were KB-V1 cytotox 9.2µM* and KB-3-1 cytotox inconclusive.
Screening COc1ccc(C2C3=C(NCCN=C3c3ccccc3)C(=O)N2c2ccccc2)c(OC)c1 (centres undefined) returned KB-V1 cytotox inconclusive, ELG1 DNA repair inconclusive, SW480 rerep -17%, MCF10A rerep -26% and KB-3-1 cytotox inactive.
O=C(O)c1cc2c([nH]c1=O)CCCC2 was read as KB-V1 cytotox inactive, ELG1 DNA repair 4%, SW480 rerep -9%, MCF10A rerep 1% and KB-3-1 cytotox inactive.
For C=CCc1ccccc1OCCSc1nc2ccc([N+](=O)[O-])cc2s1 the results were KB-V1 cytotox inactive, ELG1 DNA repair 12%, SW480 rerep 0%, MCF10A rerep inconclusive and KB-3-1 cytotox inactive.

Screens: PubChem, National Center for Advancing Translational Sciences (NCATS)
